{
  "source": "PubChem BioAssay (NCATS)",
  "note": "Values without a mark were called inactive. For part of these data: Entries with a potency or affinity are not part of this list. Calls of active or inactive are those of the source. The rule behind the calls is not given here. Throughout, for efficacy: 0% is about no effect.",
  "data": [
    {"conditions": "Ebola virus entry assay, green fluorescence channel", "units": {"efficacy": "%"}, "values": [
      {"smiles": "NC(N)=NCCC[C@H](N)C(=O)O", "efficacy": -16.3},
      {"smiles": "CC1CC(=O)NN=C1c1ccc(NCC(C)(C)NCC(O)COc2cc(Cl)ccc2C#N)cc1", "note": "(stereo not drawn)", "efficacy": 42.4},
      {"smiles": "CC(=O)Oc1ccc(C2(c3ccc(OC(C)=O)cc3)Oc3ccccc3NC2=O)cc1", "efficacy": -26.7},
      {"smiles": "C[N+]1(C)CCC(=C(c2ccccc2)c2ccccc2)CC1", "efficacy": -9.5},
      {"smiles": "CNC(=O)CN(CCN(CCN(CC(=O)[O-])CC(=O)NC)CC(=O)[O-])CC(=O)[O-].O.[Gd+3]", "efficacy": -24.9},
      {"smiles": "CC(=O)O[C@H]1C[C@@H]2CC[C@@H]3[C@H](CC[C@@]4(C)[C@H]3C[C@H]([N+]3(C)CCCCC3)[C@@H]4OC(C)=O)[C@@]2(C)C[C@@H]1N1CCCCC1", "efficacy": -18},
      {"smiles": "O=C(O)CN(CCOCCOCCN(CC(=O)O)CC(=O)O)CC(=O)O", "efficacy": 19.2},
      {"smiles": "CC1CC(OC(=O)C(O)c2ccccc2)CC(C)(C)N1C", "note": "(stereo not drawn)", "efficacy": 9.62},
      {"smiles": "CNC(=O)Oc1ccc2c(c1)[C@]1(C)CCN(C)[C@@H]1N2C", "efficacy": 20.2},
      {"smiles": "O=C(O)c1ccc(OCCN2CCCCC2)cc1", "efficacy": -23.5},
      {"smiles": "CC(C)(C)C(=O)NCCCC(=O)O", "efficacy": -17.8},
      {"smiles": "CCOC(=O)C(=O)CCc1ccccc1", "efficacy": -17.5},
      {"smiles": "COc1ccc2c(c1OC)C(=O)O[C@@H]2[C@H]1c2c(cc3c(c2OC)OCO3)CCN1C", "efficacy": -21},
      {"smiles": "NC(=O)CCCCC1CCSS1", "note": "(stereo not drawn)", "efficacy": 19.1},
      {"smiles": "O=C1Nc2ccccc2C1(c1ccc(O)cc1)c1ccc(O)cc1", "efficacy": -14},
      {"smiles": "CCCCOc1ccc(CC(=O)NO)cc1", "efficacy": -9.53},
      {"smiles": "CCCc1ncc(C[n+]2ccccc2C)c(N)n1", "efficacy": -20.5},
      {"smiles": "CCCc1nc(C)c2c(=O)[nH]c(-c3cc(S(=O)(=O)N4CCN(CC)CC4)ccc3OCC)nn12", "efficacy": 25.4},
      {"smiles": "CCN(CC)C(=O)C1CN2CCc3cc(OC)c(OC)cc3C2CC1OC(C)=O", "note": "(stereo not drawn)", "efficacy": -20.8},
      {"smiles": "COCc1c(C(C)C)nc(C(C)C)c(/C=C/[C@@H](O)C[C@@H](O)CC(=O)O)c1-c1ccc(F)cc1", "efficacy": 9.5},
      {"smiles": "C[N+](C)(C)CC[N+]1(C)Cc2c(Cl)c(Cl)c(Cl)c(Cl)c2C1", "efficacy": 13.2},
      {"smiles": "CC(=O)N[C@H]1[C@H]([C@H](O)[C@H](O)CO)OC(C(=O)O)=C[C@@H]1N=C(N)N", "efficacy": -18.6},
      {"smiles": "Nc1nc2ncc(CNc3ccc(C(=O)N[C@@H](CCC(=O)O)C(=O)O)cc3)nc2c(=O)[nH]1", "efficacy": 12.4},
      {"smiles": "CC(=O)OC[C@H]1O[C@@](COC(C)=O)(O[C@H]2O[C@H](COC(C)=O)[C@@H](OC(C)=O)[C@H](OC(C)=O)[C@H]2OC(C)=O)[C@@H](OC(C)=O)[C@@H]1OC(C)=O", "efficacy": 9.99},
      {"smiles": "COc1ccc([C@@H]2Sc3ccccc3NC(=O)[C@@H]2O)cc1", "efficacy": -10.4},
      {"smiles": "C[N+]1(CC2COC(c3ccccc3)(C3CCCCC3)O2)CCCCC1", "note": "(stereo not drawn)", "efficacy": 48.1},
      {"smiles": "CCOC(=O)[C@@](C)(N)Cc1ccc(O)c(O)c1", "efficacy": 38.1},
      {"smiles": "O=C(O)C(Cc1cc(I)c(O)c(I)c1)c1ccccc1", "note": "(stereo not drawn)", "efficacy": -25.4},
      {"smiles": "CS(=O)(=O)c1ccc(-c2cn3ccccc3n2)cc1", "efficacy": -11.6},
      {"smiles": "O=C(Oc1cccc2cccnc12)c1ccccc1", "efficacy": -27.7},
      {"smiles": "CCCSS/C(CCO)=C(\\C)N(C=O)Cc1cnc(C)nc1N", "efficacy": -15.5},
      {"smiles": "O=C1NC(=O)[C@@]2(CCOc3ccc(F)cc32)N1", "efficacy": -52},
      {"smiles": "CCCn1cnc2c1c(=O)n(CCCCC(C)=O)c(=O)n2C", "efficacy": 33.9},
      {"smiles": "C/C=C(/C(=C/C)c1ccc(OC(C)=O)cc1)c1ccc(OC(C)=O)cc1", "efficacy": 15.4},
      {"smiles": "CCOCCOC(=O)/C=C/c1ccc(OC)cc1", "efficacy": 19.6},
      {"smiles": "Cc1cc(C(C)(C)C)c(O)c(C(C)(C)C)c1", "efficacy": -23},
      {"smiles": "O=C1O[C@H]([C@@H](O)CO)C(O)=C1O", "efficacy": -34.4},
      {"smiles": "CN(C)C(=O)Nc1ccc(Cl)c(Cl)c1", "efficacy": 15.7},
      {"smiles": "COC(=O)C1=C(C)NC(COC(N)=O)=C(C(=O)OC(C)C)C1c1cccc(Cl)c1Cl", "note": "(stereo not drawn)", "efficacy": 27.1}
    ]},
    {"conditions": "Ebola virus entry assay, blue channel fluorescence", "values": [
      {"smiles": "NC(N)=NCCC[C@H](N)C(=O)O", "outcome": "inactive"},
      {"smiles": "CC1CC(=O)NN=C1c1ccc(NCC(C)(C)NCC(O)COc2cc(Cl)ccc2C#N)cc1", "note": "(stereo not drawn)", "outcome": "inactive"},
      {"smiles": "CC(=O)Oc1ccc(C2(c3ccc(OC(C)=O)cc3)Oc3ccccc3NC2=O)cc1", "outcome": "inactive"},
      {"smiles": "C[N+]1(C)CCC(=C(c2ccccc2)c2ccccc2)CC1", "outcome": "inactive"},
      {"smiles": "CNC(=O)CN(CCN(CCN(CC(=O)[O-])CC(=O)NC)CC(=O)[O-])CC(=O)[O-].O.[Gd+3]", "outcome": "inactive"},
      {"smiles": "CC(=O)O[C@H]1C[C@@H]2CC[C@@H]3[C@H](CC[C@@]4(C)[C@H]3C[C@H]([N+]3(C)CCCCC3)[C@@H]4OC(C)=O)[C@@]2(C)C[C@@H]1N1CCCCC1", "outcome": "inactive"},
      {"smiles": "O=C(O)CN(CCOCCOCCN(CC(=O)O)CC(=O)O)CC(=O)O", "outcome": "inactive"},
      {"smiles": "CC1CC(OC(=O)C(O)c2ccccc2)CC(C)(C)N1C", "note": "(stereo not drawn)", "outcome": "inactive"},
      {"smiles": "CNC(=O)Oc1ccc2c(c1)[C@]1(C)CCN(C)[C@@H]1N2C", "outcome": "inactive"},
      {"smiles": "O=C(O)c1ccc(OCCN2CCCCC2)cc1", "outcome": "inactive"},
      {"smiles": "CC(C)(C)C(=O)NCCCC(=O)O", "outcome": "inactive"},
      {"smiles": "CCOC(=O)C(=O)CCc1ccccc1", "outcome": "inactive"},
      {"smiles": "COc1ccc2c(c1OC)C(=O)O[C@@H]2[C@H]1c2c(cc3c(c2OC)OCO3)CCN1C", "outcome": "inactive"},
      {"smiles": "NC(=O)CCCCC1CCSS1", "note": "(stereo not drawn)", "outcome": "inactive"},
      {"smiles": "O=C1Nc2ccccc2C1(c1ccc(O)cc1)c1ccc(O)cc1", "outcome": "inactive"},
      {"smiles": "CCCCOc1ccc(CC(=O)NO)cc1", "outcome": "inactive"},
      {"smiles": "CCCc1ncc(C[n+]2ccccc2C)c(N)n1", "outcome": "inactive"},
      {"smiles": "CCCc1nc(C)c2c(=O)[nH]c(-c3cc(S(=O)(=O)N4CCN(CC)CC4)ccc3OCC)nn12", "outcome": "inactive"},
      {"smiles": "CCN(CC)C(=O)C1CN2CCc3cc(OC)c(OC)cc3C2CC1OC(C)=O", "note": "(stereo not drawn)", "outcome": "inactive"},
      {"smiles": "COCc1c(C(C)C)nc(C(C)C)c(/C=C/[C@@H](O)C[C@@H](O)CC(=O)O)c1-c1ccc(F)cc1", "outcome": "inactive"},
      {"smiles": "C[N+](C)(C)CC[N+]1(C)Cc2c(Cl)c(Cl)c(Cl)c(Cl)c2C1", "outcome": "inactive"},
      {"smiles": "CC(=O)N[C@H]1[C@H]([C@H](O)[C@H](O)CO)OC(C(=O)O)=C[C@@H]1N=C(N)N", "AC50": "2.82 µM (active)"},
      {"smiles": "Nc1nc2ncc(CNc3ccc(C(=O)N[C@@H](CCC(=O)O)C(=O)O)cc3)nc2c(=O)[nH]1", "outcome": "inactive"},
      {"smiles": "CC(=O)OC[C@H]1O[C@@](COC(C)=O)(O[C@H]2O[C@H](COC(C)=O)[C@@H](OC(C)=O)[C@H](OC(C)=O)[C@H]2OC(C)=O)[C@@H](OC(C)=O)[C@@H]1OC(C)=O", "outcome": "inactive"},
      {"smiles": "COc1ccc([C@@H]2Sc3ccccc3NC(=O)[C@@H]2O)cc1", "outcome": "inactive"},
      {"smiles": "C[N+]1(CC2COC(c3ccccc3)(C3CCCCC3)O2)CCCCC1", "note": "(stereo not drawn)", "outcome": "inactive"},
      {"smiles": "CCOC(=O)[C@@](C)(N)Cc1ccc(O)c(O)c1", "outcome": "inactive"},
      {"smiles": "O=C(O)C(Cc1cc(I)c(O)c(I)c1)c1ccccc1", "note": "(stereo not drawn)", "outcome": "inactive"},
      {"smiles": "CS(=O)(=O)c1ccc(-c2cn3ccccc3n2)cc1", "outcome": "inactive"},
      {"smiles": "O=C(Oc1cccc2cccnc12)c1ccccc1", "outcome": "inactive"},
      {"smiles": "CCCSS/C(CCO)=C(\\C)N(C=O)Cc1cnc(C)nc1N", "outcome": "inactive"},
      {"smiles": "O=C1NC(=O)[C@@]2(CCOc3ccc(F)cc32)N1", "outcome": "inactive"},
      {"smiles": "CCCn1cnc2c1c(=O)n(CCCCC(C)=O)c(=O)n2C", "outcome": "inactive"},
      {"smiles": "C/C=C(/C(=C/C)c1ccc(OC(C)=O)cc1)c1ccc(OC(C)=O)cc1", "outcome": "inactive"},
      {"smiles": "CCOCCOC(=O)/C=C/c1ccc(OC)cc1", "outcome": "inactive"},
      {"smiles": "Cc1cc(C(C)(C)C)c(O)c(C(C)(C)C)c1", "outcome": "inactive"},
      {"smiles": "O=C1O[C@H]([C@@H](O)CO)C(O)=C1O", "outcome": "inactive"},
      {"smiles": "CN(C)C(=O)Nc1ccc(Cl)c(Cl)c1", "outcome": "inactive"},
      {"smiles": "COC(=O)C1=C(C)NC(COC(N)=O)=C(C(=O)OC(C)C)C1c1cccc(Cl)c1Cl", "note": "(stereo not drawn)", "outcome": "inactive"}
    ]}
  ]
}
